Experimental data: PubChem BioAssay (NCI)
Compounds without any hit were thinned out: in the full panel of roughly 79,000, 15% have a hit. Activity calls are given as the source filed them. Rule as the data show it: active = growth inhibition above about 70%; inactive = the rest.

Tests used:
[1] = NCI Yeast Anticancer Drug Screen. Data for the rad52 strain (AID 147);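 also: 0% = growth of vehicle-treated control cultures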; conditions: S. cerevisiae rad52 mutant growth inhibition, active compounds read high
In short: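 Yeast strain carrying a DNA damage repair alteration was exposed to test compounds. Growth inhibition was measured relative to vehicle-treated controls.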

[2] = NCI Yeast Anticancer Drug Screen. Data for the wt1 strain (AID 149);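 also: 0% = growth of vehicle-treated wt1 cultures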; conditions: S. cerevisiae wt1 strain (SPY 50644) growth inhibition, active compounds read high
In short: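 Growth inhibition read against vehicle controls after compound exposure of the wt1 yeast strain.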

[3] = NCI Yeast Anticancer Drug Screen. Data for the rad50EPP+ strain (AID 151);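 also: 0% = growth of vehicle-treated control cultures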; conditions: S. cerevisiae rad50 mutant strain, active compounds read high
In short: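 Yeast strain carrying rad50 alteration (rad50EPP+) exposed to compounds; growth inhibition measured relative to vehicle-treated controls.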

[4] = NCI Yeast Anticancer Drug Screen. Data for the rad50 strain (AID 155);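 also: 0% = growth of vehicle-only cultures of the same strain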; conditions: S. cerevisiae rad50 strain growth inhibition, active compounds read high
In short: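 Readout: growth inhibition relative to vehicle-treated cultures. Compound exposure was carried out in a genetically defined yeast strain deficient in DNA damage repair.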

[5] = NCI Yeast Anticancer Drug Screen. Data for the mec2-1 strain (AID 157); conditions: S. cerevisiae mec2-1 strain, active compounds read high
In short: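 mec2-1 yeast strain, carrying an alteration in DNA damage repair or cell cycle control, was exposed to compounds; growth inhibition was measured relative to vehicle-treated controls.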

[6] = NCI Yeast Anticancer Drug Screen. Data for the rad14 strain (AID 159);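 also: 0% = growth of vehicle-treated control cultures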; conditions: S. cerevisiae rad14 strain growth inhibition, active compounds read high
In short: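 Growth inhibition vs vehicle controls; genetically altered yeast strain (DNA damage repair defect) treated with test compounds.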

[7] = NCI Yeast Anticancer Drug Screen. Data for the sgs1 mgt1 strain (AID 161);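 also: 0% = growth of cultures given vehicle only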; conditions: S. cerevisiae sgs1 mgt1 strain, active compounds read high
In short: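 Yeast cells carrying a defined DNA-repair defect were exposed to test compounds. Growth inhibition was measured relative to vehicle-treated controls.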

[8] = NCI Yeast Anticancer Drug Screen. Data for the CLN2oe strain (AID 163);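 also: 0% = growth of vehicle-only control cultures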; conditions: S. cerevisiae CLN2oe strain, active compounds read high
In short: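 Yeast cells carrying a defined cell-cycle control alteration were exposed to test compounds. Growth inhibition was scored against vehicle-treated control cultures.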

[9] = NCI Yeast Anticancer Drug Screen. Data for the cln2 rad14 strain (AID 165);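 also: 0% = growth equal to vehicle treated cultures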; conditions: S. cerevisiae cln2 rad14 strain, active compounds read high
In short: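 Yeast carrying cln2 and rad14 alterations (cell cycle control and DNA damage repair) were exposed to compounds. Growth inhibition was measured against vehicle-treated controls.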

[10] = NCI Yeast Anticancer Drug Screen. Data for the bub3 strain (AID 167); conditions: S. cerevisiae bub3 mutant strain, active compounds read high
In short: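 Readout: yeast growth inhibition, expressed relative to vehicle-only wells. The test organism is a mutant strain from a panel with lesions in DNA repair or checkpoint genes.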

[11] = NCI Yeast Anticancer Drug Screen. Data for the mlh1 strain (AID 171);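 also: 0% = growth of vehicle-treated control cultures of the same strain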; conditions: S. cerevisiae mlh1 strain growth inhibition, active compounds read high
In short: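 Yeast carrying a defined genetic alteration in DNA damage repair or cell cycle control were exposed to test compounds. Growth inhibition was measured relative to vehicle-treated controls.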

[12] = NCI Yeast Anticancer Drug Screen. Data for the sgs1 strain (AID 173);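 also: 0% = growth of vehicle-only control cultures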; conditions: S. cerevisiae sgs1 mutant, active compounds read high
In short: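 Yeast mutant strains carrying defined defects in DNA damage repair or cell cycle control were exposed to test compounds. Growth inhibition was scored against vehicle-treated controls.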

[13] = NCI Yeast Anticancer Drug Screen. Data for the mlh1 rad18 strain (AID 175); conditions: S. cerevisiae mlh1 rad18 strain growth inhibition, active compounds read high
In short: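 Growth inhibition of the yeast strain was measured after compound exposure and expressed relative to vehicle-treated controls. The strain carries defined defects in DNA damage repair.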

[14] = NCI Yeast Anticancer Drug Screen. Data for the rad18 strain (AID 177); conditions: S. cerevisiae rad18 mutant growth inhibition, active compounds read high
In short: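 Yeast carrying a defined DNA damage repair alteration were exposed to compounds. Growth inhibition was expressed relative to vehicle-treated controls.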

[15] = at 5.0 µM (retest, dose inferred, filed as 0.5)
[16] = at 50.0 µM (retest, dose inferred, filed as 5.0)

Measured: growth inhibition

CCCCOP(=O)(CCCP(=O)(OCCCC)OCCCC)OCCCC
inactive: [1]; at 1.2 µM 0% | [1]; at 3.7 µM 0% | [1]; at 11.0 µM 3% | [1]; at 33.0 µM 4% | [2]; at 1.2 µM -3% | [2]; at 3.7 µM 0% | [2]; at 11.0 µM 0% | [2]; at 33.0 µM 5% | [3]; at 1.2 µM -4% | [3]; at 3.7 µM -4% | [3]; at 11.0 µM -3% | [3]; at 33.0 µM -3% | [3]; at 100.0 µM -2% | [4]; at 1.2 µM -1% | [4]; at 3.7 µM 1% | [4]; [15] 7% | [4]; at 11.0 µM 1% | [4]; at 33.0 µM 7% | [4]; [16] 66% | [4]; at 50.0 µM 2.05% | [5]; at 1.2 µM -6% | [5]; at 3.7 µM -3% | [5]; [15] -7% | [5]; at 11.0 µM 2% | [5]; at 33.0 µM 7% | [5]; [16] 48% | [5]; at 50.0 µM 49.5% | [6]; at 1.2 µM 0% | [6]; at 3.7 µM 3% | [6]; at 11.0 µM 9% | [6]; at 33.0 µM 20% | [7]; [15] 12% | [7]; [16] 50% | [7]; at 50.0 µM -2.15% | [8]; at 1.2 µM 1% | [8]; at 3.7 µM -3% | [8]; at 11.0 µM 7% | [8]; at 33.0 µM 29% | [9]; [15] 7% | [9]; [16] 38% | [9]; at 50.0 µM 1.1% | [10]; at 1.2 µM -5% | [10]; at 3.7 µM -3% | [10]; [15] 0% | [10]; at 11.0 µM -2% | [10]; at 33.0 µM 1% | [10]; [16] 4% | [10]; at 50.0 µM 19.2% | [11]; at 1.2 µM -5% | [11]; at 3.7 µM -2% | [11]; at 11.0 µM 1% | [11]; at 33.0 µM 8% | [12]; at 1.2 µM -3% | [12]; at 3.7 µM -1% | [12]; at 11.0 µM 0% | [12]; at 33.0 µM 5% | [13]; [15] -2% | [13]; [16] 17% | [13]; at 50.0 µM 42.2% | [14]; at 1.2 µM -7% | [14]; at 3.7 µM 0% | [14]; at 11.0 µM 5% | [14]; at 33.0 µM 8%
active: [1]; at 100.0 µM 97% | [2]; at 100.0 µM 94% | [4]; at 100.0 µM 97% | [5]; at 100.0 µM 95% | [6]; at 100.0 µM 90% | [8]; at 100.0 µM 81% | [10]; at 100.0 µM 79% | [11]; at 100.0 µM 91% | [12]; at 100.0 µM 93% | [14]; at 100.0 µM 95%
